We go through 5 compounds from PubChem BioAssay (EPA / NIEHS).

“And” between values parts separate entries of the source, which are not always exact repeats. Equal entries are not always repeated. Where a structure was tested more than once in an assay, its records may differ in their call. The source made the active and inactive calls. Rule for the calls: active = hit-call score of the fitted dose curve at least 0.9, where 1 is the maximum; inactive = score below 0.9.

Assay [1] is described as follows: APR_HepG2_P-H2AX_72hr: Apredica 72-hour HepG2 Assay for H2AX Phosphorylation (AID 2282916).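 Note: phospho-histone H2A.x immunostain intensity per cell marking DNA damage.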 The note with it: imaging, actives raise or lower the signal. An outline of the steps: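 Following 72 hr treatment with 0.39–200 uM compound, HepG2 cells were formaldehyde-fixed, permeabilized and stained for phospho-H2A.x; signal was measured by high-content imaging and fitted bidirectionally against DMSO controls.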

A short description of assay [2]: APR_HepG2_MitoMembPot_72hr: Apredica 72-hour HepG2 Assay for Mitochondrial Membrane Potential (AID 2282917). The note with it: imaging, actives raise or lower the signal. In a few lines:
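Membrane potential read by MitoTracker Red CMXRos (250 nM, 30 min, pre-fixation) fluorescence imaging of HepG2 after 72 hr exposure. Ten concentrations, 0.39–200 uM, duplicate wells, 0.5% DMSO; fitted in both directions against DMSO baseline.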

Assay [3] can be described thus: APR_HepG2_MitoticArrest_72hr: Apredica 72-hour HepG2 Assay for Mitotic Arrest (AID 2282918). The note with it: high-content imaging, actives raise or lower the signal. In a few lines: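 Read-out is phospho-histone H3 immunofluorescence with Hoechst nuclear segmentation, imaged at 20x. Human HepG2 liver cells received ten concentrations (0.39–200 uM, final DMSO 0.5% v/v) for 72 hr before fixation. Gain or loss of signal was fitted relative to DMSO.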

Assay [4] in a line: APR_HepG2_MicrotubuleCSK_72hr: Apredica 72-hour HepG2 Assay for Microtubule CSK Stabilty (AID 2282919). The conditions noted are these: HepG2 microtubule cytoskeleton, high-content imaging, actives raise or lower the signal. In a few lines: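 Read-out is tubulin fluorescence intensity from high-content imaging of HepG2 cells, with nuclei identified by Hoechst 33342. Treatment lasts 72 h at 0.39–200 uM, and curves are fitted bidirectionally against the DMSO negative control.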

Assay [5] is described as follows: APR_HepG2_StressKinase_72hr: Apredica 72-hour HepG2 Assay for Stress Kinase (AID 2282921). The conditions noted are these: HepG2 stress kinase (phospho-c-Jun) imaging, actives raise or lower the signal. In a few lines:
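Fluorescence intensity of Cy3-tagged anti-phospho-c-Jun antibody, quantified per cell from Hoechst-defined nuclei across six images per well, served as the read-out following 72 h exposure (0.39–200 uM, 0.5% v/v DMSO).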

Assay [6] in a line: APR_HepG2_StressKinase_24hr: Apredica 24-hour HepG2 Assay for Stress Kinase (AID 2282922). The note with it: HepG2 stress kinase (phospho-c-Jun) imaging, actives raise or lower the signal. In a few lines: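 HepG2, 24 hr dosing, 0.39–200 uM in duplicate, 0.5% DMSO; formaldehyde fix (3.7%), 0.5% Triton X-100; anti-phospho-c-Jun + Cy3 secondary, Hoechst counterstain; ArrayScan imaging; bidirectional curve fit vs DMSO baseline.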

Assay [7] is described as follows: APR_HepG2_p53Act_72hr: Apredica 72-hour HepG2 Assay for p53 Activation (AID 2282923).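 Note: average cellular p53 protein immunofluorescence intensity in HepG2 cells.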 The conditions noted are these: high-content imaging, actives raise or lower the signal. In a few lines:
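HepG2 monolayers receive test compounds in duplicate at ten concentrations (0.39 through 200 uM) for 72 hr. They are then formaldehyde-fixed, antibody-labelled for p53, Hoechst-stained and imaged, with activity fitted bidirectionally versus DMSO.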

Assay [8] is described as follows: APR_HepG2_MitoMass_72hr: Apredica 72-hour HepG2 Assay for Mitochondrial Mass (AID 2282924).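 Note: MitoTracker Red CMXRos stain intensity per cell imaged as mitochondrial mass.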 The note with it: high-content imaging, actives raise or lower the signal. An outline of the steps: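 HepG2, 72 hr cmpd, 10 conc 0.39–200 uM in dup, DMSO 0.5% v/v. MitoTracker Red CMXRos 250 nM 30 min pre-fix; formaldehyde 3.7% fix 30 min RT. HCS imaging, gain/loss fit vs DMSO.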

A short description of assay [9]: APR_HepG2_NuclearSize_72hr: Apredica 72-hour HepG2 Assay for Nuclear Size (AID 2282925). The note with it: high-content imaging, actives raise or lower the signal. In a few lines: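 HepG2; cpd 0.39–200 uM, 10 conc, duplicate; 72 h; DMSO 0.5% v/v; fix 3.7% formaldehyde 30 min RT; Triton permeabilization; Hoechst 2 ug/mL; HCS imaging 20x; nuclear diameter; gain/loss fit vs DMSO.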

Assay [10] is described as follows: ATG_CRE_CIS: Attagene CIS-FACTORIAL HepG2 Assay for human cAMP Responsive Element (CRE) binding protein 3 (AID 2282926). The note with it: HepG2 CRE cis-reporter, Attagene multiplexed mRNA; actives raise or lower the signal. An outline of the steps: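 Human liver HepG2, transient MRTU transfection, 24 h compound exposure. Total RNA → oligo(dT) RT → PCR → 6-FAM primer extension → HpaI cut → CE. Activity called both directions vs DMSO.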

For assay [11], the target named is CCAAT/enhancer-binding protein beta (Homo sapiens) (UniProt P17676). Description: ATG_C_EBP_CIS: Attagene CIS-FACTORIAL HepG2 Assay for human CCAAT/Enhancer Binding Protein (C/EBP) beta (AID 2282927). The note with it: HepG2 Attagene cis-factorial transcription factor reporter; actives raise or lower the signal. In a few lines:
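Endogenous C/EBPb-driven reporter transcripts measured in transfected human HepG2 cells at 24 h via RT-PCR and capillary electrophoresis of labelled fragments. Activity fitted in both directions relative to DMSO baseline.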

A short description of assay [12]: ATG_CMV_CIS: Attagene CIS-FACTORIAL HepG2 Assay for human CMV (Internal Marker) (AID 2282928).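 Note: endpoint acts as a background internal control marker rather than a target.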 The note with it: HepG2 CMV promoter reporter, transcription factor profiling; actives raise or lower the signal. An outline of the steps:
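Endogenous transcription factor activity read in HepG2 via transfected cis-promoter reporter units. After 24 h dosing, reporter mRNA measured by RT-PCR/capillary electrophoresis; gain or loss of signal fit relative to DMSO.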

The nature of assay [13]: ATG_DR4_LXR_CIS: Attagene CIS-FACTORIAL HepG2 Assay for human Liver X Receptor (LXR), DR4 submotif (AID 2282929). The conditions noted are these: HepG2 Attagene DR4 cis-reporter, mRNA transcription; actives raise or lower the signal. An outline of the steps: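 HepG2, transient MRTU transfection, cis-element (DR4) promoter; 24 h compound exposure; total RNA → oligo(dT) RT → PCR → 6-FAM primer extension → HpaI cut → CE. Gain/loss vs DMSO, bidirectional fit.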

Assay [14] concerns the target Aryl hydrocarbon receptor (Homo sapiens) (UniProt P35869). Description: ATG_Ahr_CIS: Attagene CIS-FACTORIAL HepG2 Assay for human Aryl Hydrocarbon Receptor (Ahr) (AID 2282930). The note with it: HepG2 AhR cis-factorial reporter transcription; actives raise or lower the signal. An outline of the steps: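 Reporter mRNA levels, quantified by RT-PCR and fluorescent capillary electrophoresis, reflect endogenous AhR transcriptional activity in HepG2 cells carrying transfected cis-promoter reporter constructs. Readout at 24 h post-dose; gain or loss fitted against DMSO baseline.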

The nature of assay [15]: ATG_AP_1_CIS: Attagene CIS-FACTORIAL HepG2 Assay for human Activator Protein 1 (AP-1) (AID 2282931). The note with it: HepG2 Attagene cis-factorial AP-1 reporter mRNA; actives raise or lower the signal. An outline of the steps:
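Transient MRTU transfection of HepG2 → 24 h chemical treatment → RNA isolation, RT-PCR, 6-FAM labelling, HpaI digest → capillary electrophoresis. Fit: bidirectional, DMSO negative control.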

A short description of assay [16]: ATG_AP_2_CIS: Attagene CIS-FACTORIAL HepG2 Assay for human Activator Protein 2 (AP-2) (AID 2282932). The note with it: HepG2 AP-2 cis-reporter, Attagene transcription factor profiling; actives raise or lower the signal. In a few lines:
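Step one: transient transfection of HepG2 with reporter transcription units. Step two: 24 h chemical exposure. Step three: RNA extraction, RT-PCR, labelled fragment analysis by capillary electrophoresis; DMSO serves as baseline.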

Assay [17] can be described thus: ATG_BRE_CIS: Attagene CIS-FACTORIAL HepG2 Assay for human Bone Morphogenetic Protein (BMP) Response Element (BRE) (AID 2282933). The conditions noted are these: HepG2 BMP response element reporter, Attagene transcription factor profiling; actives raise or lower the signal. An outline of the steps: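 Endogenous transcription factor activity at a BMP response element was monitored in transfected HepG2 cells 24 h after dosing. Fluorescent RT-PCR products were resolved by capillary electrophoresis, and activity was fitted in both directions versus DMSO.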

Assay [18] has as its target Retinoic acid receptor alpha (Homo sapiens) (UniProt P10276). Description: ATG_DR5_RAR_CIS: Attagene CIS-FACTORIAL HepG2 Assay for human Retinoic Acid Receptor Alpha (RARE), DR5 submotif (AID 2282934).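 For AC50: reporter responds to endogenous RAR alpha beta and gamma in HepG2 not RARA alone.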 The conditions noted are these: HepG2 Attagene cis-factorial RARE DR5 reporter, mRNA; actives raise or lower the signal. In a few lines:
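Reporter transcripts from a DR5-regulated unit, measured via RT-PCR plus capillary electrophoresis, reflect endogenous RAR activity in transiently transfected human HepG2 liver cells. Exposure lasted 24 h; gain or loss of signal scored against DMSO.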

Assay [19] deals with Transcription factor E2F1 (Homo sapiens) (UniProt Q01094). Nature of the assay: ATG_E2F_CIS: Attagene CIS-FACTORIAL HepG2 Assay for human E2F Transcription Factor 1 (AID 2282935). The note with it: HepG2 Attagene cis-reporter, E2F reporter RNA transcripts; actives raise or lower the signal. An outline of the steps: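 Total RNA from 24 h-treated, reporter-transfected HepG2 cells undergoes DNase I treatment, oligo(dT) reverse transcription, PCR and 6-FAM primer extension before capillary electrophoresis.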

Assay [20] in a line: APR_HepG2_P-H2AX_24hr: Apredica 24-hour HepG2 Assay for H2AX Phosphorylation (AID 2282920). The conditions noted are these: high-content imaging, actives raise or lower the signal. In a few lines:
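HepG2, 24 hr, cpd 0.39–200 uM (10 conc, duplicate), DMSO 0.5% v/v final. Fix 3.7% formaldehyde, Triton X-100 permeabilize, anti-phospho-H2A.x 1:200 + Hoechst 2 ug/mL. Imaged, bidirectional fit vs DMSO.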

CCAAT/enhancer-binding protein beta (Homo sapiens), sequence (P17676 whole entry, looked up, the tested form may be a part): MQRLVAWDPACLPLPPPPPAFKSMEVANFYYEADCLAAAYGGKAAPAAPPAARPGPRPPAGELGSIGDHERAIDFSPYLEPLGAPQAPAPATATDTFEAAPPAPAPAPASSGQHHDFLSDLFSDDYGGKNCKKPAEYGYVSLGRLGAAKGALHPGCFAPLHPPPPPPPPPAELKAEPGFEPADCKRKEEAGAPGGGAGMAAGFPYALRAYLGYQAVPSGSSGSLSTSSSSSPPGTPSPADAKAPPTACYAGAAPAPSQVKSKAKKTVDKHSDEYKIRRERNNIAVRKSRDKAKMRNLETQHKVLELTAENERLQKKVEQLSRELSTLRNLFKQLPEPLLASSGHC
Retinoic acid receptor alpha (Homo sapiens), sequence (P10276 whole entry, looked up): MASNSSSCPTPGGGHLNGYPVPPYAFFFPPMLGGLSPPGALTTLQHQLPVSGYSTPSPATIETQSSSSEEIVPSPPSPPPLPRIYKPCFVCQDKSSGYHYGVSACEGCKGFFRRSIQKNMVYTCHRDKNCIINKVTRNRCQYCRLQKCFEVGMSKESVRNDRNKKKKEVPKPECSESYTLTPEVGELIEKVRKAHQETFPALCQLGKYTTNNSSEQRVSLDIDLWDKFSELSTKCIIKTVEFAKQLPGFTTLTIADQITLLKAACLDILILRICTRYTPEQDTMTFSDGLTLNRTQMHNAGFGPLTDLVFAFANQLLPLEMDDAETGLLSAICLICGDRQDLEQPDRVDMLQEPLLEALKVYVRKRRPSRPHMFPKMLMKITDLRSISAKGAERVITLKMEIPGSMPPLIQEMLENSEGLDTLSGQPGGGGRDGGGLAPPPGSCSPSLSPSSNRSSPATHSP
Aryl hydrocarbon receptor (Homo sapiens), sequence (P35869 whole entry, looked up): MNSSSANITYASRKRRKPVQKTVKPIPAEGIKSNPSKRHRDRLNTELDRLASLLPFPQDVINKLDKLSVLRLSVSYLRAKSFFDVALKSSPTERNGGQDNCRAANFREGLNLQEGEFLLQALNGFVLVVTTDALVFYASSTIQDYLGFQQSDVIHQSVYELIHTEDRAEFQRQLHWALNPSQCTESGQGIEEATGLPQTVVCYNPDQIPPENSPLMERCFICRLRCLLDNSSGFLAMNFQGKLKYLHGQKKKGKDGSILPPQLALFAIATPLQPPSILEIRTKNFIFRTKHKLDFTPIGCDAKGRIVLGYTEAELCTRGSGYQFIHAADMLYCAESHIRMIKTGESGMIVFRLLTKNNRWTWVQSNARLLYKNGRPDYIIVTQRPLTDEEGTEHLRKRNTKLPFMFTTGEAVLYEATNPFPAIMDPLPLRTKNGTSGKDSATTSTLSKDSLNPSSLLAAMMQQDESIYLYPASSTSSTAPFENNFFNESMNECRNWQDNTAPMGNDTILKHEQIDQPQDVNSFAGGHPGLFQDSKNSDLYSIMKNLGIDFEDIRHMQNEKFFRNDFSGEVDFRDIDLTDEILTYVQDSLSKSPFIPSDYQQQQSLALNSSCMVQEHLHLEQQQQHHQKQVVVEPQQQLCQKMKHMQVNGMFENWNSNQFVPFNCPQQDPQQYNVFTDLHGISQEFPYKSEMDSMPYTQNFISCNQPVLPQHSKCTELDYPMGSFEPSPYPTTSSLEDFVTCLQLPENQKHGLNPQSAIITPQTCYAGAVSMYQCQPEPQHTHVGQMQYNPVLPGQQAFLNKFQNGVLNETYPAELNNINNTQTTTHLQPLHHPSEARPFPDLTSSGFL
Transcription factor E2F1 (Homo sapiens), sequence (Q01094 whole entry, looked up): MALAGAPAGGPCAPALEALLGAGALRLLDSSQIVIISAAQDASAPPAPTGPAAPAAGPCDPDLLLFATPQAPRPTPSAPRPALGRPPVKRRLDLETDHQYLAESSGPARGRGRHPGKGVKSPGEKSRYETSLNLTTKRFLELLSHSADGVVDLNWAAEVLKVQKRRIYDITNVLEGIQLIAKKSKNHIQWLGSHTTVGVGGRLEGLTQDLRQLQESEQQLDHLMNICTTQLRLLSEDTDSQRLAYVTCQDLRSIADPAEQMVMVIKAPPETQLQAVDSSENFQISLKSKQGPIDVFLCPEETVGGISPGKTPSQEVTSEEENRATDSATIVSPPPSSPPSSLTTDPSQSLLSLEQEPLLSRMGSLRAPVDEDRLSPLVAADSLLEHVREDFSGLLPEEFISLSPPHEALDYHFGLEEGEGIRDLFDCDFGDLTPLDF

In general, AC50 refers to the concentration giving half of the maximal activity seen. With `Oc1c(Cl)c(Cl)c(Cl)c(Cl)c1Cl`, the result in assay [1], in [2], in assay [3], in [4], in assay [5] and in [6] was inactive. In addition, the compound was called inactive in [7], in assay [8], in assay [9], in [10], in [11] and in [13]. Also, the compound was classed as inactive in assay [15], in assay [16], in assay [18] and in assay [19]. In addition, the AC50 was 19.3 µM (active) and 10.2 µM (active) in assay [10]; 13.7 µM (active) in assay [11]; 28.7 µM (active) and 8.37 µM (active) and 39.7 µM (active) in assay [12]; 31.6 µM (active) and 34.8 µM (active) in assay [13]; 14 µM (active) and 6.01 µM (active) and 874 nM (active) in assay [14]; 13.7 µM (active) and 3.6 µM (active) in assay [15]. For the same compound, the AC50 in [16] is 26.1 µM (active); in [17], 13.6 µM (active) and 18.2 µM (active) and 31.3 µM (active); in assay [18], 14.1 µM (active).

On to `Oc1ccc(Cl)cc1Cl`, for which the result in assay [1], in assay [2], in assay [3], in [4], in [20] and in [5] was inactive. Also, the result in assay [6], in assay [7], in assay [8], in assay [9], in assay [10] and in assay [11] was inactive. Further, the outcome in assay [12], in assay [13], in assay [14], in assay [15], in assay [16] and in assay [17] was inactive. Moreover, the call in [18] and in assay [19] was inactive.

Consider `CC(C)(O)C(=O)Nc1ccc([N+](=O)[O-])c(C(F)(F)F)c1`, for which the result in assay [1], in assay [3], in [4], in [20], in [5] and in assay [6] was inactive. For the same compound, the compound was classed as inactive in assay [7], in assay [10], in assay [11], in assay [12], in assay [13] and in [14]. Moreover, the outcome in [15], in [16], in [17], in [18] and in [19] was inactive. Moreover, the AC50 in [2] is 0.889 µM (active); in assay [8], 0.652 µM (active); in [9], 0.522 µM (active); in assay [10], 51 µM (active); in assay [11], 57.1 µM (active); in [17] it was 77 µM (active) and 121 µM (active).

`CCNc1nc(NC(C)C)nc(SC)n1`: the outcome in [1], in assay [3], in [4], in assay [20], in [5] and in [6] was inactive. The compound was called inactive in assay [8], in assay [9], in assay [10], in assay [11], in [12] and in assay [13]. For the same compound, the compound was called inactive in assay [14], in assay [15], in assay [16] and in assay [19]. In [2], the AC50 was 59.6 µM (active).

As for `CCC(=O)O[C@H]1CC[C@H]2[C@@H]3CCC4=CC(=O)CC[C@]4(C)[C@H]3CC[C@]12C`, the AC50 in [1] is 86.5 µM (active); in assay [2] it was 114 µM (active); in [3] it was 65 µM (active); in assay [4], 158 µM (active); in assay [7] it was 89.9 µM (active); in [8], 92.1 µM (active). Also, the AC50 is 50.8 µM (active) in assay [9]; 144 µM (active) [middle of 4 runs] in assay [10]; 72.9 µM (active) and 100 µM (active) in assay [12]; 170 µM (active) and 169 µM (active) and 162 µM (active) in assay [13]; 38.6 µM (active) in [14]. Moreover, the call in assay [5], in assay [6], in assay [11], in assay [12], in assay [13] and in assay [14] was inactive. Further, the compound was classed as inactive in assay [15], in assay [16], in assay [18] and in assay [19].
